Consider 14 compounds from PubChem BioAssay.

Structures are written as SMILES. Calls of active or inactive are those of the source.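 Rule for the calls, unless noted: active = NADPH fluorescence slope more negative than the mean of all samples by about 3 SD, 99.7% confidence; inactive = the rest.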

A short description of assay [1]: inhibitors of TNFa-induced NFkB p65 translocation, primary screen, imaging, HUVEC, MLSMR starter and 10KST1 sets (AID 438;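 active = inhibition above 20% together with a positive visual image hit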;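 note: compound added about 3h40 before a 20 min TNFalpha stimulation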;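 for inhibition: signal is the nuclear over cytoplasmic p65 intensity ratio per well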). The settings on record: HUVEC TNFa-induced p65 nuclear translocation; cell count: measured here: nuclei count (cytotoxicity indicator), at 2.08 µM; inhibition: at 2 µM, stronger effect = higher value, 0% TNFa-plus-vehicle, 100% no-TNFa wells.
Assay [2] can be described thus: inhibitors of mutant huntingtin aggregation, primary screen, imaging, exon1htt(103Q)mCFP cells, high-content imaging (AID 483;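 active = visual image review flags a hit and inhibition of aggregation exceeds 20%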;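 note: compound exposure lasted 3 days before fixation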;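 for nuclei count: percent of the per-plate median nuclei count of sample wells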). As to conditions: exon1htt(103Q)mCFP cell line, aggregate imaging, at 2 µM; inhibition of aggregation: stronger effect = higher value; nuclei count: measured here: cell count, toxicity.
The nature of assay [3]: inhibitors of E-selectin induction by TNFa, primary screen, imaging, HUVEC, immunofluorescence, MLSMR starter and 10KST1 sets (AID 487;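 active = visually confirmed hit in the image check and inhibition above 20%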;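 for inhibition: signal is fraction of cell area covered by stained E-selectin grains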;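 for nuclei count: 100% = median nuclei count of all wells on the same plate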). The settings on record: HUVEC TNFalpha-induced E-selectin immunofluorescence imaging, at 2 µM; inhibition: stronger effect = higher value; nuclei count: measured here: cell number, toxicity.
Assay [4] deals with Voltage-gated potassium channel subunit beta-2 (Rattus norvegicus) (UniProt P62483). Nature of the assay: KvBeta enzyme negative modulators, primary screen, biochemical, NADPH fluorescence (AID 622;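 active = fluorescence slope higher than the sample average by over 3 SD, cut at about -0.22 in these data, passing the limit was not always enough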;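 note: slope of raw intensity against log time taken from 70 to 1610 s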). The settings on record: recombinant KvBeta, 4-cyanobenzaldehyde reduction, at 10 µM, stronger effect = higher value.
Voltage-gated potassium channel subunit beta-2 (Rattus norvegicus), sequence (P62483 whole entry, looked up): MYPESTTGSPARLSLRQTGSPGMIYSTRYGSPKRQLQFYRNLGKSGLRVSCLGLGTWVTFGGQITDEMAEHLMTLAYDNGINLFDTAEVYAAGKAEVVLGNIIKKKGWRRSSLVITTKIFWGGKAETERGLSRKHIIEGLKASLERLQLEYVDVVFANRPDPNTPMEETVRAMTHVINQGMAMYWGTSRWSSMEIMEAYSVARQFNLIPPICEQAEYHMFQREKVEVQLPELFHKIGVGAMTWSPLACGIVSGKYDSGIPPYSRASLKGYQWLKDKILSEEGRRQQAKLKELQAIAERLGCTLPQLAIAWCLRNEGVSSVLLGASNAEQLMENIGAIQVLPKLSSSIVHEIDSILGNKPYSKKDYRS
Assay [5] shares this target. The experiment in a line: KvBeta positive modulators, primary screen, biochemical, NADPH fluorescence (AID 623).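 Note: fluorescence intensity change per second fitted from 20 to 320 s.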 The settings on record: Recombinant KvBeta, NADPH fluorescence decrease slope, 10 min; at 10 µM; stronger effect = lower value.
For assay [6], the target named is Alpha-2C adrenergic receptor (Homo sapiens) (UniProt P18825). The experiment in a line: modulators of alpha2C/GIRK thallium flux, primary screen, cell-based, HEK293 alpha2C/GIRK1/2 (AID 624;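 active = fluorescence slope after compound addition differing from the mean of all screened samples at 99.7% confidence, in either direction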;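 note: slope of fluorescence ratio to pre-addition baseline per second over 15 to 24 s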). As to conditions: thallium flux BTC fluorescence, at 10 µM, actives lie on both sides.
Alpha-2C adrenergic receptor (Homo sapiens), sequence (P18825 whole entry, looked up): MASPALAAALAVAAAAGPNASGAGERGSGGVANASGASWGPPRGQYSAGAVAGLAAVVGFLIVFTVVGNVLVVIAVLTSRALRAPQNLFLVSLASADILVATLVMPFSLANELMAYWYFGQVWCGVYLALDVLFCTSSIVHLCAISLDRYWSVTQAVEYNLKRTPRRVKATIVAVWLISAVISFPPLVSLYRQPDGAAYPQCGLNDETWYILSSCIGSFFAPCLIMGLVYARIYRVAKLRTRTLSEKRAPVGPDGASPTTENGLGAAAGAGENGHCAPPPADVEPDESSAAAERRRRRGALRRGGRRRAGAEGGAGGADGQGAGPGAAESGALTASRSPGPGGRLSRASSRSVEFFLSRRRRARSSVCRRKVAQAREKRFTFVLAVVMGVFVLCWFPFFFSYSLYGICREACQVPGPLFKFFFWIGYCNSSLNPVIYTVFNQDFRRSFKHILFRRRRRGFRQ
The nature of assay [7]: inhibitors of Sendai virus-induced IRF3 signaling, primary screen, TLR/RLR signaling modifier project, cell-based, Sendai virus stimulus, luciferase, 10K MLSCN set (AID 602276;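 active = inhibition at or above 50% at 10 µM; inactive = inhibition below 50%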;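 note: firefly luciferase from ISG56 promoter only with Renilla not read in this screen; 0% = Sendai virus plus DMSO and 100% = medium plus DMSO without virus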). As to conditions: HEK293 RL24 IRF3 luciferase reporter, at 10 µM, stronger effect = higher value.
Assay [8] is described as follows: inhibitors of poly I:C-induced TLR3 signaling, primary screen, cell-based, poly I:C stimulus, luciferase, 10K MLSCN set (AID 602277;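 active = inhibition of the reporter signal at or above 50%; inactive = inhibition below 50%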). As to conditions: HEK293-TLR3 RL24 IRF3 luciferase reporter, at 10 µM, stronger effect = higher value.

For the compound `COc1cccc(C2CC(=O)Nc3c2c(=O)n(C)c(=O)n3C)c1OC` (centres undefined), in assay [1], the cell count was 499. Further, the inhibition in assay [1] is 2.4% (inactive); in assay [3], -17.6% (inactive); in assay [7], -4.94% (inactive); in assay [8], 16.2% (inactive). In addition, the inhibition of aggregation in assay [2] was -11.6% (inactive). Also, the nuclei count was 39.6% in assay [2] and 112% in assay [3]. For the same compound, in assay [4], the fluorescence slope is -0.536 (inactive). In addition, the NADPH fluorescence slope in assay [5] was 2e-06 (inactive). The slope in assay [6] is 0.00679 (inactive).

As for `CNC(=O)c1ccc(N(Cc2ccccc2C)S(C)(=O)=O)cc1`, the cell count in assay [1] stood at 710. Also, the inhibition in assay [1] was -2.6% (inactive); in assay [3], -40.6% (inactive); in assay [7] it was 11.8% (inactive); in assay [8] it was 11.4% (inactive). For the same compound, the inhibition of aggregation in assay [2] is 0.9% (inactive). Besides, the nuclei count in assay [2] was 117%; in assay [3] it was 116%. For the same compound, the fluorescence slope in assay [4] was -0.636 (inactive). Besides, in assay [5], the NADPH fluorescence slope was -4.1e-05 (inactive). The slope in assay [6] was 0.00383 (inactive).

As to `COC(=O)c1ccc2c(c1)nc(C)n2CCO`, the cell count in assay [1] was 360. Besides, the inhibition in assay [1] was -4% (inactive); in assay [3], -23.6% (inactive); in assay [7], 5.24% (inactive); in assay [8] it was 12.5% (inactive). The inhibition of aggregation in assay [2] was -26% (inactive). Also, the nuclei count in assay [2] is 139%; in assay [3], 94.3%. Besides, the fluorescence slope in assay [4] is -0.315 (inactive). In addition, in assay [5], the NADPH fluorescence slope was -2.9e-05 (inactive). In assay [6], the slope is 0.00466 (inactive).

On to `CCC(Oc1ccccc1)C(=O)Nc1ccccc1OC` (centres undefined), for which the cell count in assay [1] is 352. In addition, the inhibition was 9.2% (inactive) in assay [1], -33.3% (inactive) in assay [3], 0.598% (inactive) in assay [7] and 19.3% (inactive) in assay [8]. Also, the inhibition of aggregation in assay [2] was -9.3% (inactive). Further, the nuclei count turned out to be 106% in assay [2] and 109% in assay [3]. Besides, in assay [4], the fluorescence slope was -0.487 (inactive). Moreover, the NADPH fluorescence slope in assay [5] was -1.9e-05 (inactive). Besides, the slope in assay [6] is 0.00497 (inactive).

`O=C(NCc1ccccn1)c1cc(-n2cnnc2)ccc1Cl`: the cell count in assay [1] worked out at 365. Also, the inhibition in assay [1] is -3.9% (inactive); in assay [3], -3.1% (inactive); in assay [7] it was 2.94% (inactive); in assay [8] it was 10.6% (inactive). Moreover, the inhibition of aggregation in assay [2] is -1.2% (inactive). The nuclei count in assay [2] turned out to be 112%; in assay [3], 110%. Also, the fluorescence slope in assay [4] was -0.502 (inactive). In addition, the NADPH fluorescence slope in assay [5] was -3.7e-05 (inactive). In addition, the slope in assay [6] was 0.00641 (inactive).

For the compound `O=C(COc1ccc(F)cc1Br)N1CCc2ccccc21`, in assay [1], the cell count stood at 414. The inhibition was -7% (inactive) in assay [1], -49.2% (inactive) in assay [3], -38% (inactive) in assay [7] and -100% (inactive) in assay [8]. Also, in assay [2], the inhibition of aggregation was 5% (inactive). Further, the results for the nuclei count in assay [2] and in assay [3] were 105% and 103%, respectively. Moreover, the fluorescence slope in assay [4] is -0.46 (inactive). For the same compound, in assay [5], the NADPH fluorescence slope is 9.7e-05 (inactive). In addition, the slope in assay [6] was 0.0054 (inactive).

`CCSc1nc2c(c(=O)[nH]1)C(c1cccnc1)C(C(=O)OC(C)C)=C(C)N2` (centres undefined): the cell count in assay [1] is 500. Further, the inhibition in assay [1] was 3.8% (inactive); in assay [3], -57.7% (inactive); in assay [7], 1.95% (inactive); in assay [8], 25.7% (inactive). The inhibition of aggregation in assay [2] was 19.4% (inactive). Also, the nuclei count in assay [2] came to 93.1%; in assay [3], 103%. In assay [4], the fluorescence slope was -0.475 (inactive). Also, the NADPH fluorescence slope in assay [5] was -1.6e-05 (inactive). The slope in assay [6] was 0.00631 (inactive).

Turning to `CCC1CCCN1Cn1cnc2c([nH]c3ccc(OC)cc32)c1=O` (centres undefined), the cell count in assay [1] was 602. Besides, the inhibition in assay [1] was -7.6% (inactive); in assay [3], -53.1% (inactive); in assay [7], 11.1% (inactive); in assay [8] it was 26.1% (inactive). The inhibition of aggregation in assay [2] is 3.4% (inactive). Further, the values for the nuclei count in assay [2] and in assay [3] were 108% and 86.2%, respectively. Besides, the fluorescence slope in assay [4] was -0.396 (inactive). Further, the NADPH fluorescence slope in assay [5] is -1.1e-05 (inactive). Also, the slope in assay [6] is 0.0053 (inactive).

Regarding `CC(=O)C1=C(C)NC(C)=C(C(C)=O)C1c1cccs1`, the cell count in assay [1] came out at 466. Moreover, the inhibition in assay [1] is 3.5% (inactive); in assay [3], 28.1% (inactive); in assay [7], 1.28% (inactive); in assay [8] it was 39.4% (inactive). Moreover, in assay [2], the inhibition of aggregation is -5.6% (inactive). The nuclei count amounted to 103% in assay [2] and 108% in assay [3]. Besides, the fluorescence slope in assay [4] is -0.369 (inactive). In addition, the NADPH fluorescence slope in assay [5] is 2.7e-05 (inactive). Further, the slope in assay [6] is 0.00356 (inactive).

As for `Cc1ccc(-c2nc3ncccc3o2)cc1NC(=O)c1ccco1`, the cell count in assay [1] amounted to 317. Also, the inhibition in assay [1] is 0.6% (inactive); in assay [3], -107% (inactive); in assay [7], -1.98% (inactive); in assay [8] it was 14.6% (inactive). Further, the inhibition of aggregation in assay [2] was -1.4% (inactive). In addition, the nuclei count in assay [2] and in assay [3] was 102% each time. In assay [4], the fluorescence slope is -0.429 (inactive). Further, in assay [5], the NADPH fluorescence slope was 2.8e-06 (inactive). The slope in assay [6] was 0.00563 (inactive).

Take `CCCc1nnc(NC(=O)NCCN2C(=O)C3C4C=CC(C4)C3C2=O)s1` (centres undefined): the cell count in assay [1] was 700. In addition, the inhibition in assay [1] is -10.4% (inactive); in assay [3], -78.4% (inactive); in assay [7], -17.6% (inactive); in assay [8], -19.1% (inactive). For the same compound, the inhibition of aggregation in assay [2] is -8.7% (inactive). Moreover, the nuclei count in assay [2] was 76%; in assay [3], 125%. The fluorescence slope in assay [4] is -0.602 (inactive). Besides, the NADPH fluorescence slope in assay [5] is 1.8e-06 (inactive). For the same compound, the slope in assay [6] is 0.00718 (inactive).

With `c1ccc(-n2c(Sc3cnccn3)nnc2-c2cccs2)cc1`, in assay [1], the cell count was 362. For the same compound, the inhibition in assay [1] is -24.6% (inactive); in assay [3], -37.1% (inactive); in assay [7], -2.69% (inactive); in assay [8], 12.5% (inactive). For the same compound, in assay [2], the inhibition of aggregation is 2.4% (inactive). In addition, the figures for the nuclei count in assay [2] and in assay [3] were 100% and 149%, respectively. Besides, in assay [4], the fluorescence slope was -0.612 (inactive). The NADPH fluorescence slope in assay [5] was -1.5e-05 (inactive). Moreover, the slope in assay [6] is 0.00525 (inactive).

Regarding `CCOc1ccc(OCc2cccc(C(=O)N3CCOCC3)c2)cc1`, in assay [1], the cell count turned out to be 383. Also, the inhibition in assay [1] was 3.1% (inactive); in assay [3], -148% (inactive); in assay [7], -39.6% (inactive); in assay [8], -97.2% (inactive). For the same compound, the inhibition of aggregation in assay [2] is -7.6% (inactive). Besides, the nuclei count came out at 101% in assay [2] and 117% in assay [3]. Further, the fluorescence slope in assay [4] is -0.407 (inactive). In assay [5], the NADPH fluorescence slope was -6.4e-05 (inactive). Also, in assay [6], the slope was 0.00492 (inactive).

Regarding `Cc1cc(C)cc(C(=O)N2CCC(C(N)=O)CC2)c1`, the cell count in assay [1] was determined as 706. Moreover, the inhibition in assay [1] is -3.5% (inactive); in assay [3] it was -54.3% (inactive); in assay [7] it was 13.6% (inactive); in assay [8], 20.8% (inactive). The inhibition of aggregation in assay [2] was -33.2% (inactive). Further, the nuclei count was 109% in assay [2] and 122% in assay [3]. Also, the fluorescence slope in assay [4] is -0.297 (inactive). Moreover, the NADPH fluorescence slope in assay [5] is -4.1e-05 (inactive). In assay [6], the slope is 0.00604 (inactive).
